Source: PubChem BioAssay
miR-122 sensor: miR-122 Renilla sensor signal increase in Huh7, primary screen, miR-122 inhibitor project, cell-based, single point, plate reader; Huh7 miR-122 Renilla luciferase sensor, 48 h; neutral wells = 0, positive control = 100; activation (reporter increase), % at 12.5 µM; 340,000 tested, 0.3% active; AID 602342, 2012;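 active means mean replicate activation score at least 90 and every replicate individually at or above 90; inconclusive means only one of the two criteria met; inactive means neither criterion met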;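 further: higher luciferase means less miR-122 activity so hits act as miR-122 inhibitors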
Env fusion inh: inhibitors of HIV-1 Env-driven cell-cell fusion, primary screen, HeLa-JRFL effector, CEM21 target cells, luciferase; inhibition, % at 12.3 µM; 360,000 tested, 1.1% active; AID 651610, 2012;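 active means mean replicate inhibition score of at least 50 and every replicate individually at or above 50; inconclusive means only one of the two criteria met; inactive means mean below 50 and not all replicates reaching 50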;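 further: 0% = plate neutral controls and 100% = maraviroc near 300 nM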
MITF act: activators of MITF-driven TRPM1 promoter reporter, primary screen, cell-based, SK-MEL-5, luciferase, single point; 300,000 tested, 0.75% active; activation, % at 12.5 µM; SK-MEL-5 TRPM1-promoter luciferase, 24 h; % of positive control, neutral wells = 0; AID 588334, 2011;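 active means mean activation of at least 80% with every replicate also reaching 80%; inconclusive means mean reaches 80% but some replicate falls short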;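 further: 0% = neutral control wells and 100% = parthenolide positive control wells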
esBAF inh: Bmi1 luciferase reporter increase in mESCs, primary screen, esBAF inhibitor project, mouse ES cells, Bmi1 luciferase knock-in, single point; AID 602393, 2012; 24 h; 100% = twice the neutral-well signal; 350,000 tested, 2% active; reporter increase, % at 12.5 µM; in the data active means activation above about 40%; inconclusive means no clear call, values can overlap the other calls;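 further: 0% = median of the plate's neutral control wells and 100% = double that signal; a rise in the Bmi1 reporter signal indicates esBAF inhibition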
Wnt act: Wnt/beta-catenin pathway activators, primary screen, cell-based, plate reader, single point | Wnt/beta-catenin reporter cell assay, activator | activation, % at 9.35 µM | 300,000 tested, 1.2% active | AID 743398, 2014; in the data active means activation above about 30%, passing the limit was not always enough; inconclusive means no clear call, values can overlap the other calls;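 further: 0% = neutral control wells and 100% = positive control wells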
Starred values were filed as active, the others as inactive; ? = inconclusive; · = no result shown; [ ] = dose if it differs, or a comment. Rows were chosen to be rich in hits. Some 3.4% of all compounds tested hit in one or more screens of this group.

SMILES	miR-122 sensor	Env fusion inh	MITF act	esBAF inh	Wnt act
COc1ccccc1CN1[C@H](CO)[C@H]2c3ccccc3N(C(=O)c3ccncc3)C[C@H]21	5[16.7 µM]	·	·	-7	·
CCN1CCN(Cc2ccccc2NC(=O)Nc2ccc(C)cc2)CC1	3	·	76	43*	·
Cc1ccc(Nc2n[nH]c(C)c2[N+](=O)[O-])cc1	0	·	96*	·	45*
Brc1ccc(-c2nnc(-c3ccccc3Br)o2)cc1	0	·	72	2	·
COc1ccc2cc3cc(C(=O)NCCC(C)C)oc3nc2c1	·	1	32	9	7
O=S(=O)(c1ccccc1)N1C[C@H]2[C@@H](c3ccccc31)[C@@H](CO)N2Cc1ccc2c(c1)OCO2	140*[16.7 µM]	·	·	-3	·
COc1ccc(N(CC(=O)NCCSc2ccc(C)cc2)S(=O)(=O)c2ccccc2)c(OC)c1	·	37	-2	-3	0
CCN(CCn1cccn1)C(=O)CC1C(=O)NCCN1CCc1ccccc1 (stereo unspecified)	-11	88*	13	·	3
CCC(=O)NC(=S)Nc1cccc(Cl)c1N1CCCCC1	-7	73*	-8	3	2
COc1ccc(C2NN=C(c3ccc(C)cc3)S2)cc1OC (stereo unspecified)	·	-138	57	·	41*
O=C(CCCc1nc2ccccc2s1)Nc1ccccc1	3	-16	-12	-10	2
CCCC(=O)Nc1nc2ccc(OCC)cc2s1	5	-136	96*	35	41*
Cc1ccc(-c2csc(/C(C#N)=C/Nc3ccc4c(c3)OCCO4)n2)cc1	6	5	-3	2	-11
CC(=O)c1ccc(Nc2cc(C)nc3ccccc23)cc1	27	-2	-10	·	0
N/C(Cc1nc(-c2ccc(Cl)cc2)cs1)=N/O	·	-26	·	?	37*
Cc1noc(C)c1NC(=O)N[C@H]1CC[C@@H](CCNC(=O)C2CCCCC2)O[C@H]1CO	·	-12[16.7 µM]	·	-4	·
O=C(C[C@@H]1C[C@@H]2c3cc(NC(=O)Nc4ccc(C(F)(F)F)cc4)ccc3O[C@@H]2[C@H](CO)O1)NCCc1ccccc1	7[16.7 µM]	17[16.7 µM]	·	1	·
C[C@@H]1CN([C@H](C)CO)C(=O)c2cc(C#CCN(C)C)cnc2O[C@@H]1CN(C)C(=O)c1ccc(F)cc1	-4[16.7 µM]	-43[16.7 µM]	·	2	·
CCOc1ccc(NC(=O)c2ccccc2OC)cc1	16	-171	12	22	46*
Fc1cccc(-c2cc3nc4c(c(N5CCC6(CC5)OCCO6)n3n2)CCCC4)c1	1	·	45	52*	·
O=C(Cc1csc(NC(=O)Nc2ccc(Cl)cc2)n1)NC1CCCC1	-3	-21	18	31	3
COc1ccc(NC(=O)Nc2ccc3c(c2)CC(=O)N([C@@H](C)CO)C[C@@H](C)[C@H](CN(C)C(=O)Nc2ccccc2)O3)cc1	4[16.7 µM]	·	·	-8	·
C[C@@]12C(=O)Nc3ccc(Cl)cc3C(=O)N1[C@H]1c3cc(Br)ccc3OC[C@@H]1[C@@H]2c1ccccc1	-12	45	-5	-7	-5
Cc1cc(OCC(=O)NC(C)(C)C)ccc1Cl	-4	16	74	62*	7
Cn1c(C(=O)N2CCc3ccccc3C2)cc2oc3ccccc3c21	6	·	61	55*	3
SMILES	miR-122 sensor	Env fusion inh	MITF act	esBAF inh	Wnt act
Cc1noc(C)c1C(=O)Nc1nc2ccc(Cl)cc2s1	4	-36	50	31	11
Cn1cccc1C(=O)NCC1COc2ccccc2O1 (stereo unspecified)	-3	-11	88*	55*	?
O=C(/C=C/c1ccco1)Oc1cccc2cccnc12	·	4	-16	·	0
O=C1OC(CN(Cc2ccccc2)Cc2ccccc2)CN1N=Cc1ccc([N+](=O)[O-])o1 (stereo unspecified)	-1	83*	-82	-6	4
COc1cccc(NC(=S)Nc2cccc3ccccc23)c1	5	-21	15	55*	12
CC(=O)c1ccc(OCc2cc(C(=O)N(C)Cc3ccccn3)no2)cc1	-4	-26	99*	104*	19
CCOC(=O)c1c(C)[nH]c(N=Nc2ccc(OC)cc2)c1C	·	-32	129*	·	54*
CCOC(=O)N1CCN(C(=O)c2ccc3oc(CCc4ccccc4)nc3c2)CC1	-5	1	·	22	0
CC(C)(C)NC(=O)COc1ccc(-c2ccccc2)cc1	-7	-29	65	57*	·
CC(C)C(C(=O)Nc1ccc2c(c1)OCO2)N1C(=O)c2ccccc2C1=O (stereo unspecified)	2	-1	-10	-1	·
COC(=O)C[C@@H]1CC[C@@H]2[C@H](COc3ccc(NC(=O)c4ccc(OC)cc4)cc3C(=O)N2C)O1	-17[16.7 µM]	-8[16.7 µM]	·	-2	·
CCN(CC)c1ccc(S(=O)(=O)Nc2cc(Cl)ccc2Cl)cc1NC(=S)NC(=O)C1CCCC1	285*	32	2	7	·
COc1ccc(C(=O)Nc2ccc3c4c(cccc24)CC3)cc1	-1	-86	87*	·	15
O=c1c2ccccc2c(=O)n(-c2ccccc2)n1-c1ccccc1	-9	-1	-15	-2	37*
CCOC(=O)c1sc(NC(=O)Nc2ccc(F)cc2)nc1C	·	-314	103*	·	-2
CCCC#Cc1cnc2c(c1)C(=O)N([C@@H](C)CO)C[C@H](C)[C@@H](CN(C)C(=O)C1CCC1)O2	-4[16.7 µM]	6[16.7 µM]	·	-6	·
CN(C)CCCNC(=O)C[C@@H]1CC[C@H](NS(=O)(=O)c2ccccc2)[C@H](CO)O1	·	-11[16.7 µM]	·	0	·
Cc1ccccc1NS(=O)(=O)c1cc(C(=O)N2CCc3ccccc3C2)ccc1C	177*	1	4	6	-1
N/C(=N\OC(=O)COc1ccc(Br)cc1Cl)c1cccnc1	·	-26	111*	·	6
CC=Cc1ccc2n(c1=O)C[C@@H]1[C@@H](CO)[C@H](C(=O)N3CCOCC3)N(Cc3ccccc3OC)[C@H]21 (mixture of isomers)	·	-4[16.7 µM]	·	0	·
C[C@@H]1CCCCO[C@H](CN(C)Cc2ccccc2)[C@@H](C)CN([C@@H](C)CO)C(=O)c2cc(NC(=O)Nc3ccc(C(F)(F)F)cc3)ccc2O1	-20[16.7 µM]	88*[16.7 µM]	·	-7	·
Cc1nc2ccccc2nc(=O)c1NNc1ccccc1	·	-5	102*	·	25
Cc1c(Cl)ccc2sc(NC(=O)C3CC3)nc12	·	-17	·	53*	7
Cc1ccccc1COc1ccc(/C=C(\C#N)C(N)=O)cc1	3	-4	36	6	5
